Screening data from PubChem.
Hits are enriched below; roughly 5.8% of the tested compounds scored in any of these assays.
uPA generation: inhibitors of cell surface uPA generation. Potency, µM (series often up to 38.3 µM), without a hit: at the top dose activity change, negative = inhibition, most hits filed as inhibitors. cell surface uPA generation assay, qHTS. hit rate 0.31% among 330,000. AID 540303; active = well fitted inhibition curve with a large enough effect; inconclusive = small, poorly fitted or top-dose-only effect; inactive = no such curve, though single readings can be large or run the other way; tested in mouse RAW 264.7 cells; also: potency is read from the fitted curve at half-maximal effect; % is scaled to controls: 0 for no effect and ±100 for the full control effect; nearly all actives have a fitted effect of over 55% in size
Gal4-VP16 FLuc: inhibits Gal4-VP16 luciferase reporter, ROR gamma counter-screen; AID 2546; Drosophila S2 Gal4-VP16 UAS-luciferase, luminescence, 20 h; Potency, µM (top dose mostly 53.6 µM), for inactives: at the highest dose activity, negative = inhibition, hits mostly inhibitors; hit rate 3.5% among 310,000;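 also: Gal4-VP16 expression switched on by copper sulfate through the metallothionein promoter; potency is read from the fitted curve at half-maximal effect; % is scaled to controls: 0 for no effect and ±100 for the full control effect; nearly all actives have a fitted effect of over 50% in size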
RORg inh: blocks mouse ROR gamma transcriptional activity. P51450. Drosophila S2 Gal4-RORgamma UAS-luciferase reporter, 20 h. Potency, µM (top dose mostly 53.6 µM), without a hit: top-dose activity change, negative = inhibition, usual class: inhibitors. hit rate 5.4% among 310,000; also: potency is read from the fitted curve at half-maximal effect; % is scaled to controls: 0 for no effect and ±100 for the full control effect; nearly all actives have a fitted effect of over 60% in size
Target sequence (P51450 whole entry, looked up, the tested form may be a part): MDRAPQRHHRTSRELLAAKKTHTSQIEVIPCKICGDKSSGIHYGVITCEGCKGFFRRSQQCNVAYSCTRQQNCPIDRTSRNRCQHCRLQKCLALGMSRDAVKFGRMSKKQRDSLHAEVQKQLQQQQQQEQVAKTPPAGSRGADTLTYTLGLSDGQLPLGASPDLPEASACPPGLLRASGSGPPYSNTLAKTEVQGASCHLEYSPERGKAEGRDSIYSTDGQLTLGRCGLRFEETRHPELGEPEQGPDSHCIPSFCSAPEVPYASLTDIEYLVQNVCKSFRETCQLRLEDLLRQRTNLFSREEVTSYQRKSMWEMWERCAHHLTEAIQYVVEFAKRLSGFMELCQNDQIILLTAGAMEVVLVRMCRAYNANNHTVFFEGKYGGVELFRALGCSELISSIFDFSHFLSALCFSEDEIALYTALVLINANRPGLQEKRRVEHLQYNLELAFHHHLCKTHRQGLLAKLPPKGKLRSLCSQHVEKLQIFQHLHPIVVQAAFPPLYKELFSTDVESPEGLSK
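Using a luciferase readout, inhibitors were identified by reduced reporter activity in Drosophila cells coexpressing a copper-inducible Gal4–ROR gamma fusion and UAS-driven Photinus luciferase, incubated 20 hr after 700 uM copper sulfate.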
TRPV1 agonist: activates the human vanilloid receptor TRPV1. TRPV1-expressing cells, Fluo-8 calcium influx, agonist mode. activation, % at 8.33 µM. AID 540275. hit rate 0.19% among 320,000. Q8NER1; in the data active = activation above about 80%; inconclusive = between about 30% and that limit; also: 0% is about no effect
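Fluo-8 calcium influx in TRPV1-expressing cells, kinetic read (ex 480/em 520 nm). Compound added and read 3 min for agonist activity, followed by capsaicin at EC20 final and 2 min further read for enhancement.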
TRPV1 potentiator: human TRPV1 potentiation. Q8NER1. TRPV1-expressing cells, Fluo-8 calcium influx, capsaicin EC20 potentiation. potentiation, % at 8.33 µM. hit rate 0.02% among 320,000. AID 540277; in the data active = potentiation above about 80%; inconclusive = between about 30% and that limit; also: 0% is about no effect
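Fluo-8 calcium influx in TRPV1-expressing cells, kinetic read (ex 480/em 520 nm). Compound added and read 3 min for agonist activity, followed by capsaicin at EC20 final and 2 min further read for enhancement.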
Starred values were filed as active, the others as inactive; u = inconclusive; x = no result given; [ ] = another dose, or the depositor's remark. Unless noted, calls follow the shape of the dose curve; as a rule, active = well fitted curve in the direction sought with a large enough effect; inconclusive = small, poorly fitted or top-dose-only effect, or another doubt; inactive = no such curve, though single readings can be large; an effect the other way counts as inactive or inconclusive.

SMILES	uPA generation	Gal4-VP16 FLuc	RORg inh	TRPV1 agonist	TRPV1 potentiator
Cc1cc(C(F)(F)F)n2nc(-c3cnn(C)c3C(F)(F)F)c(Cl)c2n1	x	-4%	2%	-2	2
CC(C)(C)c1n[nH]c(=S)n(/N=C/c2cccs2)c1=O	-4%	16µM*	10µM*	3	-2
Oc1ccc(N=Nc2ccccc2-c2nn[nH]n2)c(O)c1	-4%	-17%	16µM*	-2	9
CCc1ccc(NC(=O)C2CCN(S(=O)(=O)c3ccc4c(c3)CC(C)N4C(C)=O)CC2)cc1 (stereo unspecified)	u	u	-30%	2	24
COc1ccccc1C/C(N)=N/OC(=O)c1cccs1	-9%	4%[10 µM]	-3%	1	3
COc1ccc(-c2csc(Nc3ncccc3C)n2)cc1OC	-7%	-27%	3.5µM*	5	8
COc1ccc(CCC(C)N(C)Cc2ccccc2)cc1 (stereo unspecified)	11%	-2%	0%	0	-4
COC(=O)c1ccccc1NC(=S)NC(C)=O	9%	22%	u	-6	5
O=C(N/N=C/c1ccco1)c1cc(-c2ccccc2)nc2ccccc12	-12%	10µM*	7.1µM*	30	-34
Clc1ccc(/C=C/c2nc3ccccc3[nH]2)cc1	-15%	7.1µM*	4.5µM*	u	-13
CC(=O)Nc1ccc(NC(=O)Cn2cnc3c(cnn3C(C)(C)C)c2=O)cc1	3%	x	-27%[0.365 µM]	1	0
C=C(C(C)=O)C(O)c1cccc(Br)c1 (stereo unspecified)	x	13%	-1%	x	x
COc1cccc(CNC(=O)Cn2ccc([N+](=O)[O-])n2)c1	-12%	7%	13%	-2	-5
Clc1ccc(/C=N/NC2=Nc3cccc4cccc2c34)cc1	5%	14µM*	2µM*	-1	4
CC1(C)SC2C(NC(=O)C(NC(=O)N3CCNC3=O)c3ccccc3)C(=O)N2C1C(=O)O (stereo unspecified)	x	-3%	1%	x	x
CC(C)CCNC(=O)C1(O)c2ccccc2NC(=O)N1c1ccc(Cl)cc1 (stereo unspecified)	10%	-4%	9%	17	9
Cc1ccnn1Cc1cc(C(=O)O)c2ccccc2n1	1%	-3%	14%	0	19
CC1CC(C)CN(C(=S)Nc2ccc(OC(F)F)cc2)C1 (stereo unspecified)	-12%	u	11µM*	18	6
Cc1ccccc1OCCn1c(C)nc2ccccc21	-3%	7.9µM*	1%[1.91 µM]	10	-8
CN1CCN(Cc2cc(Cl)c3cccnc3c2OC(=O)c2cccs2)CC1	-5%	13µM*	4.5µM*	-3	-2
CC1CCCCN1CCNC(=O)c1ccc2c(=O)n(Cc3ccc(Cl)cc3)c(=S)[nH]c2c1 (stereo unspecified)	-10%	u	11µM*	-3	-38
COc1ccc(CC(=O)N[C@@H]2c3ccccc3CC[C@@H]2OCc2ccccc2)cc1	6%	x	x	x	x
O=C(CCCCCn1c(=S)[nH]c2ccc(N3CCOCC3)cc2c1=O)NCc1cccc(Cl)c1	-7%	-2%	10µM*	-5	u
COC(=O)c1ccc(NC(=S)NC(=O)c2c(-c3ccccc3)noc2C)cc1	2%	u	7.1µM*	1	-22
COc1ccccc1CCn1c(=O)c(-c2cccs2)nc2cncnc21	x	24%	-30%	x	x
SMILES	uPA generation	Gal4-VP16 FLuc	RORg inh	TRPV1 agonist	TRPV1 potentiator
CC(C)CCc1noc(CN(C)CCC2CCOCC2)n1	-3%	-11%	10%	7	28
Cc1[nH]n(-c2ccccc2)c(=S)c1C=NCCCN=Cc1c(C)[nH]n(-c2ccccc2)c1=S	-14%	1.8µM*	0.63µM*	5	-15
COc1ccc(CNC(=O)COc2cc3c(c4oc(=O)cc(C)c24)CCC(C)(C)O3)cc1OC	-4%	-4%	12%	81*	5
CCOc1cc2[nH]c(=S)n(C3CCN(Cc4ccccc4)CC3)c(=O)c2cc1OCC	1%	u	u	-4	-2
Cc1cc(N2CCCCC2)n2ncc(-c3ccccc3)c2n1	-5%	10µM*	u	-6	-7
CC#CCOC(=O)c1c(C)nc2sc3c(c2c1N)CC[C@@H](O)C3	x	u	7.1µM*	x	x
O=C(CCCc1ccccc1)NCc1cn2ccsc2n1	-1%	25%	u	11	-1
O=C(NC(=S)NCc1ccccc1)c1cccnc1	1%	u	11µM*	20	-14
Cc1ccc(Nc2ncnc3sc(C)c(C)c23)cc1	4%	11%	-4%	87*	-9
COc1c(C)cc(Br)cc1C(=O)NC(=S)NCc1ccco1	-19%	u	11µM*	1	-12
CCCCn1c(-c2ccco2)n[nH]c1=S	-3%	7.1µM*	4.5µM*	-5	6
CCc1ccc(NC(=S)NCc2ccccc2)cc1	-1%	u	2.2µM*	u	-7
O=C(Nc1nnc(SCc2ccc(F)cc2)s1)c1ccccn1	3%	1.4µM*	0.79µM*	17	-2
Cc1ccc(C(=O)NC(=S)Nc2ccccc2C(F)(F)F)cc1	-1%	u	4.5µM*	0	-4
Cc1ccc(NC(=O)CSc2nnnn2C2CCCC2)cc1S(=O)(=O)N1CCOCC1	-24%	x	x	3	19
COC(=O)[C@H]1O[C@@H](c2cc(OC)c(C)c(OC)c2OCc2ccccc2)[C@H](C)[C@@H]2O[C@]12C	x	6%	19%	x	x
CCc1ccccc1NC(=S)N(Cc1cccs1)C1CCCC1	-3%	15%[10 µM]	11µM*	-3	-5
Cc1ccc(C(CC(=O)N2CCNCC2)c2ccccc2)c(O)c1C (stereo unspecified)	6%	4%	1%	-1	19
Cc1ccccc1C(=O)Nc1ccccc1C(=O)N/N=C\c1ccco1	0%	u	10µM*	18	7
Cc1ccc(C(c2nnnn2C(C)(C)C)N(Cc2ccco2)Cc2cccs2)cc1 (stereo unspecified)	-15%	7.1µM*	10µM*	24	14
O=C(/C=C/c1ccccc1)NC(=S)Nc1ccc(N2CCOCC2)cc1	-16%	3.2µM*	1µM*	0	-3
Cc1nc2ccc(Br)cn2c1NC(C)(C)C	x	u	14µM*	11	-6
O=C(CCS(=O)(=O)c1ccc(F)cc1)Nc1nnc(-c2ccc(F)cc2)o1	-9%	x	x	3	-3
CC1CN(C(=O)CCC(=O)NCc2ccccc2)c2ccccc2S1 (stereo unspecified)	-1%	-5%	-17%	13	2
Nc1nnc(CSCc2ccc(Cl)cc2Cl)s1	-1%	3%	-45%	3	1
Cc1cc(C)nc(N/N=C/c2ccccc2OCC(=O)O)n1	-1%	-6%	-24%	-6	1
COc1ccc(/C=N/OCC(=O)Nc2cc(C)on2)cc1OC	-17%	-10%	-19%	1	-11
